Source: PubChem BioAssay (National Center for Advancing Translational Sciences (NCATS))
The list is not random: actives were taken first. Their share in the collection is about 10%.
NIH3T3 tox: cytotoxic compounds in NIH 3T3 cells. NIH 3T3 viability, CellTiter-Glo ATP luminescence, 48-72 h. 4.3% of 94,000 active. AID 1345082. Potency, µM (highest dose often 96.7 µM), for the others: at the highest dose activity change, negative = cytotoxicity, hits mostly inhibitors; note: nearly all actives have a fitted effect of over 55% in size
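Luminescent ATP readout (CellTiter-Glo, 10 min RT) after 48 or 72 hr compound exposure of NIH 3T3 cells seeded at 400 cells/well in 1536-well format; quantitative HTS.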
GPT2 inhibitor: inhibitors of human GPT2 alanine aminotransferase; Recombinant GPT2, coupled pyruvate oxidase/HRP Amplex Red fluorescence; 0.25% of 100,000 active; Q8TD30; Potency, µM (series often up to 57.7 µM), inactives show top-dose activity change, negative = inhibition, usual class: inhibitors; note: nearly all actives have a fitted effect of over 60% in size
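Fluorescence read-out: pyruvate from GPT2 turnover coupled to pyruvate oxidase, HRP and Amplex Red (0.2mM ThPP, 0.2U/mL PO and HRP, 50uM Amplex final). Substrates 250uM a-KG, 2mM L-alanine; enzyme 10ng/uL; 30 min RT.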
Luciferase inh: Photinus pyralis luciferase inhibition. P08659. purified P. pyralis luciferase, luminescence, biochemical. Potency, µM (titrated, usually from 115 µM), hits mostly inhibitors. 2.5% of 76,000 active; note: nearly all actives have a fitted effect of over 65% in size
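Biochemical qHTS: compound (6-point titration) added to 10uM D-luciferin plus 10uM ATP in Tris acetate pH 7.5 buffer with Mg, Tween-20 and BSA, then purified enzyme at 10nM; light output imaged.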
NPR1 antag: antagonists of human natriuretic peptide receptor Npr1; HEK293 hNpr1 GloSensor cGMP, ANP-stimulated luminescence; Potency, µM (doses to about 46.3 µM), without a hit: top-dose activity change, negative = inhibition, actives largely listed as inhibitors; 1.6% of 76,000 active; calls by dose curve; note: nearly all actives have a fitted effect of over 60% in size
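Compound pre-incubated 30 min at room temperature on GloSensor-loaded HEK293 cells stably carrying hNpr1 and the pGS-40F cGMP biosensor. Stimulation uses hNppA at 0.1 nM final; luminescence is taken at baseline and 20 min post-agonist.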
HEK cytotox: HEK 293 cell cytotoxicity. Potency, µM (titrated, usually from 115 µM), inactives show at the highest dose activity change, negative = cytotoxicity, most hits filed as inhibitors. HEK 293 viability, ATP luminescence (CellTiter-Glo), 48-72 h. 6.6% of 94,000 active; note: nearly all actives have a fitted effect of over 60% in size
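Viability of HEK 293 cells, plated at 250 cells/well, was judged by cellular ATP after compound treatment for 48 or 72 hr. Luminescence was imaged 10 min after CellTiter-Glo addition at room temperature.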
Active calls of the source: *; [ ] = dose if it differs, or a comment. Unless noted, calls come from the whole dose curve; as a rule, active = well fitted curve in the direction sought with a large enough effect; inconclusive = small, poorly fitted or top-dose-only effect, or another doubt; inactive = no such curve, though single readings can be large; an effect the other way counts as inactive or inconclusive. % is set by controls: 0 for no effect and ±100 for the full control effect; potency is the fitted concentration of half-maximal effect.

How did COc1cccc(-c2c(C(=O)NCc3ccccc3Cl)nc3sccn23)c1 do in these assays?
NIH3T3 tox: inconclusive; GPT2 inhibitor: inactive; HEK cytotox: inconclusive

What do the screens show for `CN(C)c1ccc(CN2CC[C@H](c3nc4ccc(C(F)(F)F)cc4[nH]3)C2)cc1`?
NIH3T3 tox: 31.6µM*; GPT2 inhibitor: inactive; Luciferase inh: inactive; NPR1 antag: inconclusive; HEK cytotox: 31.6µM*

How did O=C(NC1CCCCC1)c1c(-c2ccccc2)cc(=O)n2c1CCC2 do in these assays?
NIH3T3 tox: -8.8%; GPT2 inhibitor: inactive; HEK cytotox: 3.3%

What do the screens show for `O=C(CCc1nc2ccccc2s1)N1CCC(Cc2noc(C3CCOCC3)n2)C1` (stereo not drawn)?
NIH3T3 tox: -15.8%; GPT2 inhibitor: 0.3%; Luciferase inh: inactive; NPR1 antag: -13.7%; HEK cytotox: inconclusive

How did O=C(NC1CCCCC1)N1Cc2[nH]cnc2C[C@H]1c1nc(-c2ccc3c(c2)OCO3)no1 do in these assays?
NIH3T3 tox: inconclusive; GPT2 inhibitor: 4.1%; Luciferase inh: inactive; NPR1 antag: -9.9%; HEK cytotox: -25.3%

What do the screens show for `COc1ccc(-c2cc(-c3cccnc3)cn3cncc23)cc1`?
NIH3T3 tox: 39.8µM*; GPT2 inhibitor: inactive; Luciferase inh: inactive; NPR1 antag: -18.3%[70.6 µM]; HEK cytotox: inconclusive

Results for Cn1c([C@H]2CCN(Cc3ccc(Cl)cc3)C2)nc2ccccc21 ?
NIH3T3 tox: 100µM*; GPT2 inhibitor: inactive; Luciferase inh: inactive; NPR1 antag: inconclusive; HEK cytotox: inconclusive

Results for Cn1cccc1C(=O)N1CCC(n2cc(-c3nc(-c4ccccc4)no3)nn2)C1 (stereo not drawn) ?
NIH3T3 tox: inconclusive; GPT2 inhibitor: inactive; Luciferase inh: inconclusive; NPR1 antag: 17.8µM*; HEK cytotox: 44.7µM*

How did Cc1nc2cccnc2n1CC1CCCN(S(=O)(=O)c2ccc3c(c2)CCCC3)C1 (stereo not drawn) do in these assays?
NIH3T3 tox: inconclusive; GPT2 inhibitor: inactive; Luciferase inh: inactive; NPR1 antag: inconclusive; HEK cytotox: inconclusive

What do the screens show for `Cc1cccc(NC(=O)Nc2ccc(C)n(CC(=O)NC(C)C)c2=O)c1`?
NIH3T3 tox: -23.5%; GPT2 inhibitor: inactive; Luciferase inh: 7.08µM*; NPR1 antag: -2.1%; HEK cytotox: inconclusive

What do the screens show for `O=C(c1cnccn1)N1CCC2(CC1)NCCc1c2[nH]c2ccccc12`?
NIH3T3 tox: -22.0%; GPT2 inhibitor: 1.7%; Luciferase inh: inactive; NPR1 antag: 2.8%; HEK cytotox: -18.4%

What do the screens show for `CC(C)(C)c1ccc(C(=O)Nc2nc3c(s2)C[C@@H]2[C@](C)(CO)[C@H](O)CC[C@@]2(C)[C@@H]3CC(=O)N2CCC(C(N)=O)CC2)cc1`?
NIH3T3 tox: 28.2µM*; GPT2 inhibitor: inconclusive; Luciferase inh: inconclusive; NPR1 antag: -7.5%; HEK cytotox: inconclusive

Results for COc1cccc(-c2cc(C(=O)NCC#N)c3cnn(C)c3n2)c1 ?
NIH3T3 tox: 39.8µM*; HEK cytotox: inconclusive

Results for COCCN(Cc1ccsc1)Cc1cn[nH]c1-c1ccc(F)cc1 ?
NIH3T3 tox: -27.6%; GPT2 inhibitor: -0.6%; Luciferase inh: inactive; NPR1 antag: 4.8%; HEK cytotox: 89.1µM*

How did CC1=C[C@@H](CNC(=O)c2cnccn2)[C@H](C(C)C)C[C@H]1Cc1nc2ccc(F)cc2[nH]1 do in these assays?
NIH3T3 tox: 112µM*; GPT2 inhibitor: inactive; Luciferase inh: inactive; NPR1 antag: inconclusive; HEK cytotox: 70.8µM*

What do the screens show for `O=C(NC1CCN(c2cc(-c3cccs3)[nH]n2)CC1)c1cccc(Cl)c1`?
NIH3T3 tox: inconclusive; GPT2 inhibitor: -1.3%; Luciferase inh: inactive; NPR1 antag: 0.0%; HEK cytotox: 44.7µM*

What do the screens show for `O=C(COc1ccccc1)Nc1ccc([C@@H](O)[C@H]2COCC(=O)N2CCCc2ccccc2)cc1`?
NIH3T3 tox: inconclusive; GPT2 inhibitor: -5.8%; Luciferase inh: inactive; NPR1 antag: 4.3%; HEK cytotox: 79.4µM*

What do the screens show for `O=C(NCc1cccc(Cl)c1)c1ccc2nnc(-c3ccc(F)cc3)n2c1`?
NIH3T3 tox: inconclusive; GPT2 inhibitor: inactive; HEK cytotox: inconclusive

Results for CC1=C[C@@H](CNC(=O)c2cnccn2)[C@H](C(C)C)C[C@H]1Cc1nc2ccc(C)cc2[nH]1 ?
NIH3T3 tox: inconclusive; GPT2 inhibitor: -2.1%[88.5 µM]; Luciferase inh: inactive; NPR1 antag: inconclusive; HEK cytotox: 31.6µM*

What do the screens show for `COc1cc2c(cc1OC)N1C(=O)C[C@@]34C=CC[N@+]5([O-])CC[C@H]2[C@H](CC3)[C@@]145`?
GPT2 inhibitor: inactive

Results for O=C(NC1CCCN(Cc2ccc(-c3cncnc3)cc2)C1)c1cccc(Cl)c1 (stereo not drawn) ?
NIH3T3 tox: -24.7%; GPT2 inhibitor: inactive; HEK cytotox: inconclusive

What do the screens show for `O=C1Nc2ccccc2CN(Cc2ccc(Cl)cc2)C12CCNCC2`?
NIH3T3 tox: 14.1µM*; GPT2 inhibitor: inconclusive; Luciferase inh: inactive; NPR1 antag: -15.7%; HEK cytotox: 20µM*

Results for C[C@@H]1CN(C(=O)Cn2ccc(=O)[nH]c2=O)C[C@@]1(O)C1CCC1 ?
NIH3T3 tox: -13.5%; GPT2 inhibitor: inactive; Luciferase inh: inactive; NPR1 antag: 0.1%; HEK cytotox: -11.7%

What do the screens show for `CC(=O)Nc1cccc(OCc2nnc(C(=O)N3CCC[C@@H]3c3ccc(Br)cc3)n2Cc2ccccc2)c1`?
NIH3T3 tox: 22.4µM*; GPT2 inhibitor: 0.2%; Luciferase inh: inactive; NPR1 antag: -29.5%; HEK cytotox: 31.6µM*

How did C[C@]1(CO)[C@H]2Cc3sc(NC(=O)c4ccco4)nc3[C@@H](CC(=O)N3CCC(C(N)=O)CC3)[C@]2(C)CC[C@H]1O do in these assays?
NIH3T3 tox: 4.9%; GPT2 inhibitor: -4.2%; Luciferase inh: inactive; NPR1 antag: 3.9%; HEK cytotox: inactive

Results for CSc1ccc(-c2cccc(C(=O)NCC(=O)NCc3cccc(C(F)(F)F)c3)c2)cc1 ?
NIH3T3 tox: inconclusive; GPT2 inhibitor: inactive; HEK cytotox: 39.8µM*

How did COc1ccc(-c2ccc(C(=O)N3CCC(NC(=O)N(C)C)CC3)cc2)nn1 do in these assays?
NIH3T3 tox: -11.2%[138 µM]; HEK cytotox: -15.9%[172 µM]

What do the screens show for `CC(C)CNC(=O)c1csc(-c2cccc(OC(C)C)c2)n1`?
NIH3T3 tox: inconclusive; GPT2 inhibitor: inactive; Luciferase inh: inactive; NPR1 antag: -5.3%; HEK cytotox: 39.8µM*

Results for O=C(NC1CC1)[C@@H]1CN(Cc2ccc(Br)cc2)C[C@H]1CO ?
NIH3T3 tox: -10.7%; GPT2 inhibitor: 3.9%; Luciferase inh: inactive; NPR1 antag: -10.6%; HEK cytotox: inconclusive
